Reference: PubChem BioAssay (NCATS)
Values joined by “and” are separate entries in the source; they are usually repeats but may differ in a detail not shown here. Identical values can stand only once. Results filed as inconclusive are left out. Some structures have more than one record in an assay (separate samples or runs), and their calls can disagree. A number with no mark means an inactive call. Active and inactive are the calls of the source. Calls follow the shape of the dose curve; as a rule, active = well fitted cell-killing curve with a large enough effect; inconclusive = small, poorly fitted or top-dose-only effect; inactive = flat fitted curve, though single readings scatter.

Experiment: Cellular viability qHTS for adrenocortical cancer (ACC) cell line SW-13 (AID 1963989); also: nearly all actives have a fitted effect of over 65% in size;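 as to activity (max response): cells grown in serum-free medium with ITS supplement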
Conditions: SW-13 ACC cells viability, CellTiter-Glo, 48 h; activity (max response): hits give low values
Description: PI: Naris Nilubol, MD Surgical Oncology Program, National Cancer Institute (NCI) National Institute of Health (NIH), Bethesda, Maryland Adrenocortical cancer (ACC) is a rare malignancy with poor survival outcomes and few treatment options. Currently, mitotane is the only FDA-approved therapy for ACC. Although adjuvant radiation therapy is rarely utilized, it has the potential to improve survival in select cases. Through a quantitative high-throughput drug screen (qHTS), we identified auranofin (AF), a thioredoxin reductase (TXNRD) inhibitor, as a promising candidate drug. This study aims to evaluate whether AF can enhance the efficacy of radiation therapy in the treatment of ACC. Two human ACC cell lines, SW-13 and NCI-H295R, were screened using the National Center for Advancing Translational Sciences (NCATS) Pharmaceutical Collection (NPC) and the Mechanism Interrogation PlatE (MIPE) library (~4,991 compounds). CellTiter-Glo (Cat # G7570, Promega, Madison, WI) was utilized to measure cell viability. Described herein are the results of the corresponding viability assay.
PROTOCOL TABLE (as described by Inglese J, Shamu CE and Guy RK. 2007) SEQUENCE No. (e.g., 1, 2, 3, etc.); […] (e.g., Cells, Incubation, Reagent, etc.); VALUE; DESCRIPTION. 1; Cells; 5 uL; white, solid-bottom, 1536-well tissue-culture treated plates. 2; Time; overnight culture at 37C with 5% CO2. 3; Compounds and control; 23 nL; Kalypsis pin tool (Wako USA) equipped with a 1536-well pin head to transfer to the assay plates. 4; Time; 48 hours; 37C with 5% CO2. 5; Reagent; 4 uL; CellTiter-Glo luminescent substrate mix. 6; Time; 20 min at room temperature. 7; Detection; Luminescence; ViewLux plate reader NOTES (numbers refer to Sequence numbers above) 1. SW13 cells were harvested from a T175 flask and resuspended in ITS-supplemented DMEM serum-free medium at a concentration of 300 000 cells/mL. Then 5 uL of resuspended cells were dispensed into each well of white, solid-bottom, 1536-well tissue-culture-treated plates using a multidrop combi dispenser. The plates were covered with stainless steel gasket lids. 2-3. The plates were cultured overnight at 37C with 5% CO2. Twenty-three nL of compounds (eight selected concentrations from the NPC / MIPE) or positive control (10 mM stock of bortezomib) in DMSO was transferred to each well of the assay plate using a pin tool (Kalypsys, San Diego, CA, USA). The final concentration of the compounds in the 5 uL assay volume ranged from 0.5 nM to 46 uM. 4-6. After 48 hours of incubation at 37C and 5% CO2, 4 uL of CellTilter-Glo luminescent substrate mix (Promega, Madison, WI, USA) was added to each well. Then the plates were incubated for 20 minutes at room temperature. 7. After incubation, luminescence was measured using a ViewLux plate reader (PerkinElmer, Waltham, MA, USA) with a clear filter was used to measure the number of metabolically competent cells. To determine compound activity in the qHTS assay, the titration-response data for each sample was plotted and modeled by a four-parameter logistic fit yielding IC50 and efficacy (maximal response) values. […] REFERENCES: Inglese J, Shamu CE and Guy RK, Reporting data from high throughput screening of small molecule libraries, Nature Chemical Biology, 2007, 3(8): 438-441. doi.org/10.1038/nchembio0807-438.
% is scaled to controls: 0 for no effect and ±100 for the full control effect; potency is read from the fitted curve at half-maximal effect.

Row | Structure (SMILES) | activity (max response) | Potency
1 | NC/C=C/C(=O)O | 8.43% | –
2 | Cc1cccc(-c2[nH]ncc2-c2ccc(F)c(-c3cnn(CCO)c3)c2)n1 | -6.75% | –
3 | C[C@H]1O[C@@H](O[C@H]2CC[C@@]3(C)[C@H](CC[C@@H]4[C@@H]3C[C@@H](O)[C@]3(C)[C@@H](C5=CC(=O)OC5)CC[C@]43O)C2)C[C@H](O)[C@@H]1O[C@H]1C[C@H](O)[C@H](O[C@H]2C[C@H](O)[C@H](O[C@@H]3O[C@H](CO)[C@@H](O)[C@H](O)[C@H]3O)[C@@H](C)O2)[C@@H](C)O1 | – | 0.082 µM (active)
4 | CN(C(=O)c1c(O)c2ccccc2n(C)c1=O)c1ccccc1 | 3.23% and -16.1% | –
5 | COc1cc2nccc(Oc3ccc(NC(=O)c4cn(C(C)C)c(=O)n(-c5ccc(F)cc5)c4=O)cc3F)c2cc1OC | 9.27% | –
6 | CC(C)NCCCC1(C(N)=O)c2ccccc2-c2ccccc21 | 9.8% | –
7 | CN(C)CCNC(=O)NC[C@H]1CC[C@@H]2[C@H](O1)c1cc(C(F)(F)F)ccc1N[C@H]2c1ccccc1 | – | 0.251 µM (active)
8 | C#Cc1ccc(-c2ccccc2F)cc1 | -5.81% | –
9 | C[C@H](CCC(=O)O)[C@H]1CC[C@H]2[C@@H]3C(=O)C[C@@H]4CC(=O)CC[C@]4(C)[C@H]3CC(=O)[C@]12C | 15.5% | –
10 | Cc1cc(C(=O)N2CCN(c3cccc(Cl)c3)CC2)n(-c2ccccc2)n1 | – | 0.355 µM (active)
11 | C=C1[C@H](CO)[C@@H](O)C[C@@H]1n1cnc2c(=O)[nH]c(N)nc21 | -5.41% | –
12 | COc1cccc2c1C(=O)c1c(O)c3c(c(O)c1C2=O)C[C@@](O)(C(=O)CO)C[C@@H]3O[C@H]1C[C@H](N)[C@@H](O)[C@H](C)O1 | – | 1.12 µM (active)
13 | Cn1cncc1C(N)(c1ccc(Cl)cc1)c1ccc2c(c1)c(-c1cccc(Cl)c1)cc(=O)n2C (stereo not given) | – | 6.31 µM (active)
14 | Cc1ccc(-c2cc(C(F)(F)F)nn2-c2ccc(S(N)(=O)=O)cc2)cc1 | -6.62% | 23.1 µM (active)
15 | Cc1cc(O)cc2c1[C@]1(C)CC[C@H]3C(C)(C)CCC[C@]3(C)[C@H]1C2 | -14% | –
16 | OC[C@@H](O)[C@@H](O)[C@H](O)[C@H](O)CO | -5.63% | –
17 | CC(C)NCC(O)COc1cccc2[nH]ccc12 (stereo not given) | -13.8% | –
18 | O=C(CCCN1CC=C(n2c(=O)[nH]c3ccccc32)CC1)c1ccc(F)cc1 | -10.3% | –
19 | CC[C@@H]1C(=O)N(C)c2cnc(Nc3ccc(C(=O)NC4CCC(N5CCN(CC6CC6)CC5)CC4)cc3OC)nc2N1C(C)C (stereo not given in full) | – | 0.0501 µM (active)
20 | CCCN(CCC)S(=O)(=O)c1ccc(C(=O)O)cc1 | 9.34% | –

Row | Structure (SMILES) | activity (max response) | Potency
21 | CC(=O)N/N=C/c1ccc([N+](=O)[O-])o1 | 2.1% | –
22 | C[C@@H](O)[C@H](N)C(=O)O | 12.2% | –
23 | O=C(NCc1ccccc1)c1csc(Nc2ccncn2)n1 | – | 25.1 µM (active)
24 | O=C(O)[C@H](O)c1ccccc1 | 6.97% | –
25 | Cn1ncc(Cl)c1-c1cc(C(=O)NC(CN)Cc2ccc(F)c(F)c2)oc1Cl (stereo not given) | – | 28.2 µM (active)
26 | COc1cccc2c1CCCC2CCCN1CCN(C2CCCCC2)CC1 (stereo not given) | – | 22.4 µM (active)
27 | CCS(=O)(=O)N1CCN(c2ccc(Nc3ncc(C(N)=O)c(NC4CC4)n3)cc2)CC1 | – | 22.4 µM (active)
28 | CCOC(=O)C=C[C@H](C[C@@H]1CCNC1=O)NC(=O)[C@@H](CC(=O)[C@@H](NC(=O)c1cc(C)on1)C(C)C)Cc1ccc(F)cc1 | -3.62% | –
29 | CCOC(=O)C(=O)CCc1ccccc1 | 6.65% | –
30 | CN(C)C(=O)c1cc2cnc(Nc3ccc(N4CCNCC4)cn3)nc2n1C1CCCC1 | -9.21% | –
31 | CN(Cc1cnc2nc(N)nc(N)c2n1)c1ccc(C(=O)N[C@@H](CCC(=O)O)C(=O)O)cc1 | – | 18.4 nM (active) and 251 nM (active)
32 | CCCCCN=C(N)N/N=C/c1c[nH]c2ccc(OC)cc12 | – | 13 µM (active)
33 | COc1nc(C)nc(Cl)c1NC1=NCCN1 | -1.64% | –
34 | N#Cc1ccc(C2CCCc3cncn32)cc1 (stereo not given) | -11.9% | –
35 | Cc1cc(NC(=O)C2=C(O)c3ccccc3S(=O)(=O)N2C)no1 | -0.835% | –
36 | CC(=O)OCC(=O)[C@H]1CC[C@H]2[C@@H]3CCC4=CC(=O)CC[C@]4(C)[C@H]3CC[C@]12C | 2.66% | –
37 | Clc1ccc2c(c1)C(N1CCNCC1)=Nc1ccccc1O2 | -1.69% | –
38 | CCc1cnn2c(NCc3ccc[n+]([O-])c3)cc(N3CCCC[C@H]3CCO)nc12 | – | 0.0355 µM (active)
39 | CN1[C@@H]2CC[C@H]1CC(OC(=O)C(O)c1ccccc1)C2 (stereo not given in full) | 7.83% | –
